Assay results from the supplement of paper PMC3334620.
The full ranking holds about 33,000 sequences; the median of “E-score (-0.5 to 0.5)” is about -0.053, and the highest 2% start at about 0.37. The list comes from a sample in which the highest values are over-represented; it also holds similar and randomly drawn sequences.

Target: Hap1 (UniProt P0CE41)
Test: PBM E-score (8-mer binding enrichment) (E-score (-0.5 to 0.5)); higher = stronger / more preferred TF binding
Conditions: protein concentration: 200 nM; construct: GST-DNA-binding domain
Summary of the method: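 Masliner-normalised scans of fluorescent anti-GST signal were the basis for scoring. That signal came from GST-tagged yeast transcription factors applied at about 100-200 nM to double-stranded universal all-10-mer Agilent arrays on fresh or once-stripped slides. Each ungapped eight-base word, pooled with its reverse complement, received an E-score from the Universal PBM Analysis Suite.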

Sequence of UniProt P0CE41 (P0CE41 whole entry): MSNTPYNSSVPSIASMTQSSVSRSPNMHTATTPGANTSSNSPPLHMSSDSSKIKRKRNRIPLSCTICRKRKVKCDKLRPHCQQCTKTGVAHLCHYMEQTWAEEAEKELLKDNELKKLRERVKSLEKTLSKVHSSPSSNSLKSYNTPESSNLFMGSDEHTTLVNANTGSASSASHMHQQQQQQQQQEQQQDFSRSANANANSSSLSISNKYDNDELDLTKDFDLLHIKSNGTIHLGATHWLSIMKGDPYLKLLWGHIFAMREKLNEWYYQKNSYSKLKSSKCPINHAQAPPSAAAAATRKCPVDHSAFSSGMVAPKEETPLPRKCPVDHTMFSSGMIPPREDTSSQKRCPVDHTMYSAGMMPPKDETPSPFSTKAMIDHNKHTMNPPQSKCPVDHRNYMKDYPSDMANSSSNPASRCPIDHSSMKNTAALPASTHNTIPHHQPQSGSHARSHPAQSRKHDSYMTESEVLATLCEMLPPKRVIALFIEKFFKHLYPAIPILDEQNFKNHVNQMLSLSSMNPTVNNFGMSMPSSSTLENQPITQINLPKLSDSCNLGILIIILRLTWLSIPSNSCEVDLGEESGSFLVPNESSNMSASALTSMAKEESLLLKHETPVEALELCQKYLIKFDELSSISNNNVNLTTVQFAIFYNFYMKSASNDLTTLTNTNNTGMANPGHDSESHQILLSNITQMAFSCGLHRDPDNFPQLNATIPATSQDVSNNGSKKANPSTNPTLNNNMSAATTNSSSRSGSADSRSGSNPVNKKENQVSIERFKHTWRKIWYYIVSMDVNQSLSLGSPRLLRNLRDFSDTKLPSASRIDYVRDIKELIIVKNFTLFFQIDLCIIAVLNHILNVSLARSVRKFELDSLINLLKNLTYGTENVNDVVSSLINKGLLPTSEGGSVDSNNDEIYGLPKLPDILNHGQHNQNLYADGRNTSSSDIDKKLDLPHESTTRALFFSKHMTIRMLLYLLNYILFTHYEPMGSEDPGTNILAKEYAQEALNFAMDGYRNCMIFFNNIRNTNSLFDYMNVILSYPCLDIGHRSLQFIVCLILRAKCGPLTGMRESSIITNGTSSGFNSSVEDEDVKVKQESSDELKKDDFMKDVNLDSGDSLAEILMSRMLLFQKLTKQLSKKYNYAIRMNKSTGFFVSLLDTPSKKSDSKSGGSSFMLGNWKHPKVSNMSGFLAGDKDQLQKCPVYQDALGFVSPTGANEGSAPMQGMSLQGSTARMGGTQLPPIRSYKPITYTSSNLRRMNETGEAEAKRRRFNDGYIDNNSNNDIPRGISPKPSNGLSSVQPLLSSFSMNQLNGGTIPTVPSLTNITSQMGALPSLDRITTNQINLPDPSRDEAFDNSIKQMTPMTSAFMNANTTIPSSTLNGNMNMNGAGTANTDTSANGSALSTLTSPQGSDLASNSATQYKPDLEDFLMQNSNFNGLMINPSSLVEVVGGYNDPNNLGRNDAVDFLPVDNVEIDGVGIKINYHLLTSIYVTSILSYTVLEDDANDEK

Sequence	PBM E-score
AGAGCGAT	0.0667
AACCGGGA	0.193
CCTCTTCC	-0.0207
GTCCACTA	-0.102
AATTCGAG	-0.267
ATGGAAAC	-0.0981
CTCCGAAG	0.401
AAGTGACA	-0.105
GACGATAC	0.0839
AGGACAAA	-0.016
AGTCCGGA	0.452
CGGCCTTC	0.301
ATTCCCTC	-0.083
AAGGATGG	-0.188
CTGGACAA	-0.215
ACTCCGTC	0.3
AGGGTTAA	-0.259
ACAGGTTC	-0.216
CCACCGAG	0.14
CCCCGCAA	0.258
CGTCCGTC	0.234
GTCCCGAC	0.243
GTCCACAC	0.0984
ACTCCTGG	-0.171
ATCCGGTA	0.357

Sequence	PBM E-score
GCAACCCC	0.0182
CCACCTTA	-0.00422
ATTCCGAC	0.307
CTTCCGGC	0.275
CTTCTGAC	-0.224
CCGGAAGA	0.365
AATCTCGT	0.0299
AACCGGAG	0.425
CACCGGCC	0.313
CCTCGGCG	0.37
CGCTGGGA	0.0217
AGTAAAGC	-0.00459
GCCCCGAA	0.333
ACATCCGG	0.427
AAGGGTCA	-0.124
GGGGTTAA	0.386
GCTCGATA	0.0192
AATTACCG	0.374
AACGGGGG	0.158
GAGCGGAA	0.248
ACGCACCT	-0.185
CCCCGATC	0.35
ACATTCGC	0.0143
CGACCGGC	0.232
ATTTCCCC	0.181

Sequence	PBM E-score
ATGCGGAG	0.222
AAAGTCCT	0.157
GCCGTCCA	0.0557
CTCCAGCA	-0.241
AACGTCCG	0.371
ACCGAGCG	0.384
AACCGAGT	0.157
ATGAAGCG	-0.208
ACGTCCGC	0.357
AATATCCC	0.109
ACTTCCGG	0.382
GGGATAGA	-0.0284
CCCTTAAG	0.13
ACGATTGG	-0.123
CGGTATTC	0.304
GTTCCATA	-0.0357
ATCGTCCC	0.0149
CTCCGGCA	0.371
ACGGACAA	0.335
ACTTCGGG	0.247
AGCGGACG	0.297
AATTGCAC	-0.191
CACTCCGG	0.302
AGGTCCCA	-0.174
CCCCCGGA	0.305

Sequence	PBM E-score
CCTCCGAA	0.334
CTTCGACA	-0.309
ACCCCGAG	0.348
CTCCGTAC	0.196
AAACCCGC	0.335
ATTTACCC	0.0884
ATAGAGGA	-0.186
CGTGGTTA	-0.251
GCTCCGAA	0.367
AAAAACTC	0.0741
AGCCGATA	0.427
AAACGCCA	0.0524
ACATTTAA	-0.0555
AAAGCCGC	0.305
CGCGATAC	0.17
GGGGCATA	0.0612
AATGCCGA	0.405
ACCGGGTC	0.194
AATCTCCG	0.476
ACCGGGCC	0.373
CACGATAA	0.087
CGGGGATA	0.475
AGCCGGTC	0.0184
AGATTATA	-0.0616
TCCCGGAA	0.397

Sequence	PBM E-score
ACATCCAT	-0.093
GGCAAGGA	-0.0722
CTATCCGA	0.113
ATCTCGGA	0.385
ACCTTACT	0.105
CATCGGCA	0.266
ACGCAACT	0.064
CGTTTTAA	-0.0609
ATCTCCGC	0.455
CTCAGCTA	-0.214
GAACTGTA	-0.00641
CTGGTTTA	-0.309
GCCTCGGA	0.331
ATACCCGC	0.253
AACTCGGC	0.316
GGCCGAAC	0.37
ACGGGAAC	0.101
CTCCGGAA	0.422
GGCTGCTA	-0.0615
CATAGAAG	-0.0619
ATCGGATA	0.404
AAAGTCCG	0.446
ATATATCC	0.399
CAGAAACC	-0.0171
ACCCTGTA	-0.0405

Sequence	PBM E-score
GAAACAGC	0.0614
AGGGTCAC	-0.193
CCGTCCGC	0.231
TAACTTAA	0.0501
GTTTCCGA	0.379
CTCCGATA	0.432
CATGAGGA	-0.0511
AACCGGTG	0.329
CAGGTATG	-0.00123
AGGACGTA	0.00968
GCGAAAAC	-0.0632
CTCCGAAC	0.415
ATCCGGAT	0.414
CAGCTACA	-0.156
TAAGAATA	-0.141
CCGGGGCA	0.312
GGCTCCGA	0.221
TACTGGGA	-0.0481
AACACCGA	0.446
CCGGTTCA	0.267
CATTTGCC	-0.0698
GACGGAAA	0.314
CCGGTAAG	0.391
CGTCCGGC	0.41
GGGTATGA	0.0413

Sequence	PBM E-score
ACGGAAAT	0.432
AATTGTGG	-0.245
ATGCCCCG	0.282
AGGTTTTA	0.0786
CCGGTCCG	0.42
AACAGCTT	-0.106
GGCCGGAC	0.398
AGCTTTGA	-0.0822
AGACCGAA	0.281
CGGAATTA	0.481
ACGGTGGA	-0.062
CCCCGACC	0.238
CGGCGGTA	0.428
CATCCCGA	0.176
TCTATGAA	-0.115
ACAATCCC	0.254
CGGAAAAA	0.4
CGTACGAG	0.0155
AGTCCGGG	0.393
CTCTGTCA	-0.296
CAGACCAG	0.0149
AGGTTGGC	0.00268
AATACCAT	-0.0062
ACTCGGCC	0.361
GAGCGTTA	-0.121

Sequence	PBM E-score
GTTTCGTA	0.11
AAGCTCCT	-0.0999
CCATCCGG	0.254
AGCGGACC	0.257
GCTTGACA	-0.139
GAGAGAGA	-0.0161
GGGACGGA	0.227
TATTTGGA	-0.215
GTGTCCGA	0.339
AATACTTG	-0.112
CGCCGTCC	0.0969
CACCGAAC	0.194
CCCCGAAA	0.348
TTCCGAAA	0.363
GGTGATAC	0.14
AAGTCCTA	0.0348
CCTAAAAA	0.00566
GATGAGGC	-0.0801
GTCTCGGA	0.358
ATGCCGGG	0.217
CCCGAGCG	0.354
AGCGCAGG	0.00092
GCGGTGGA	0.0678
ATGTCCTG	0.00518
TGGATAAA	-0.0137

Sequence	PBM E-score
GCTTCGGA	0.327
GCGGCGGA	0.382
AGTACGGG	-0.028
ACTGAAGG	-0.129
CCAAATTC	-0.0397
CATATGGG	0.0423
ACTCCGCC	0.306
GGGACATA	0.0939
AGACCTCT	-0.208
AATTACCC	0.0864
CCTCGGAA	0.314
CTCTGGCA	-0.217
ACCGGTAC	0.334
CGGAGAAG	0.378
CAGTTGAG	-0.225
CAGTAGGC	-0.174
TTGCGCAA	-0.00107
ATCACCGC	0.234
ATGTGACG	-0.166
CGGAAAAG	0.343
CCCGATGA	0.285
ATCGGGTC	0.343
AAGTCGGG	0.153
CGTACGAC	-0.0847
CACTCGGC	0.374

Sequence	PBM E-score
CGGACGAC	0.371
CGATTTAA	0.0314
CCGGATAA	0.435
CGCGGGAG	0.0987
CCGAGCGC	0.384
CCGGGTTA	0.37
CCGGGGAA	0.372
CCGATACG	0.42
AGGTTATA	-0.0688
ACGCCGGG	0.306
GACACGTA	-0.194
AGAGATAC	-0.0992
AACGGAGC	0.241
CTCGGACC	0.375
AACAAGGG	-0.0715
ACCGGCCG	0.439
ACCGATAT	0.43
TGCCGACA	0.223
ATCCGGGA	0.239
ACCGCACG	-0.0174
GCACAGAC	0.0195
GTCGGGGA	0.301
GCCGATAC	0.417
AAAGTCCA	-0.0824
AACCCGGT	0.365

Sequence	PBM E-score
CTGCCGGC	0.322
AGTTATCC	0.106
CGGCTTTA	0.464
ACCCGGGA	0.328
AAACTCCG	0.456
CCGGACCG	0.431
ATAGGGAG	-0.147
CTCGGGTA	0.264
CAGTGCCC	0.00772
AATATCCG	0.414
ACCCGATA	0.439
CCCTAGCC	-0.138
AGTGGAAC	0.0266
AAAGCGGG	-0.0186
CAGGGGAG	-0.137
ACGATATA	-0.0495
CACGGACC	0.341
GCTCTACA	-0.124
GGATATAA	0.382
AGCCGGCC	0.354
ATTTCCTG	-0.0599
ATCTCCGG	0.483
ACTTATCA	-0.148
CGTCCGAA	0.394
GGCGCCGA	0.313

Sequence	PBM E-score
CCTCGGCC	0.346
CCTCTTTA	-0.303
CCGTTCCA	0.172
ACCCAACG	-0.0503
AATACGCG	0.0739
GACGGGGC	0.0768
GAGGCACA	-0.112
AGAATTAC	0.0991
AGTCGGTA	0.0714
CCGGCAAG	0.269
GTCCGGCA	0.35
GCGGAGAA	0.349
GTACGGAA	0.28
CTCTCCGA	0.203
AACTCCGT	0.447
ATTGTCCC	0.0458
CACTCCGA	0.212
GGAAACCA	-0.0131
CAACTGGG	-0.122
CCGGAGAC	0.373
ACATGGAC	-0.143
AGTACTTC	0.153
AGTCCAAA	-0.119
TCGTAAAA	0.0494
ATCCGATG	0.277

Sequence	PBM E-score
ACTCCGGG	0.39
ACCACTTA	-0.00971
GCTCCGTA	0.297
AGGCCACC	-0.0824
CGCGACTA	0.197
GCGGATAA	0.294
AAGCCGGC	0.399
ATACGGTG	0.0257
ACGCCGCA	0.18
CTCCGGTC	0.431
TACGCCTA	-0.258
AGGATTTA	0.227
ACCCGGAT	0.322
TCCGATCA	0.221
AGTCCCGG	0.322
CCGGTAAC	0.36
ATCGGTCC	0.374
GGGTTATA	0.0789
AGCGCACC	0.149
ATACCGTA	0.092
ATTGCTCG	0.137
ACCTGAAT	-0.104
CATTAGCA	-0.142
CATCCGAG	0.265
ACCAGAGT	-0.222

Sequence	PBM E-score
CGATTTTC	0.147
AACGGACG	0.305
GTCGGAAA	0.361
AAGGCAAA	-0.28
GAGAATGA	-0.137
CCGGAGCA	0.418
AAGTCGAG	-0.359
GCGCAAAA	-0.00131
ATCTCCCG	0.263
CTTTCGGA	0.399
GGCCCGGA	0.409
ATACCGCG	0.21
ATCTCGGG	0.356
AGGTGCTC	-0.269
ATGCCGGA	0.4
GGCTCGGA	0.344
CGGACGGC	0.327
GAACCGGA	0.382
AATCCCCG	0.403
GAGCGCAA	-0.175
ACTAGTAC	-0.173
AAAGTGCT	-0.21
AGGTTCAA	-0.0501
GCAGCGGC	-0.00312
